Compound activity (PubChem BioAssay)
An excerpt weighted towards active compounds, which were near 3.5% of everything screened.
Sm TGR inh = qHTS Assay for the Inhibitors of Schistosoma Mansoni Peroxiredoxins; purified TGR, DTNB reduction, TNB absorbance 405 nm; Potency, µM (titrated, usually from 114 µM), without a hit: at the highest dose activity change, negative = inhibition, usual class: inhibitors; actives 3% (n = 360,000); further: on the % scale 0 is the no-effect control and ±100 the full control effect; nearly all actives have a fitted effect of over 60% in size
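Kinetic colorimetric format: TGR-catalysed, NADPH-driven DTNB reduction monitored via TNB absorbance. Enzyme dispensed at 20 nM; compound exposure 15 min at room temperature before reaction start.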
TbPYK inhibitor = qHTS of Trypanosoma Brucei Inhibitors; pyruvate kinase (Trypanosoma brucei), Q57TT1; TbPYK enzyme, Kinase-Glo Plus ATP luminescence, 45 min; Potency, µM (doses to about 76.8 µM), without a hit: at the top dose activity, negative = inhibition, hits mostly inhibitors; actives 0.12% (n = 410,000); AID 624173, 2012; further: on the % scale 0 is the no-effect control and ±100 the full control effect; nearly all actives have a fitted effect of over 50% in size
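TbPYK + substrate in 50 mM TEA pH 7.2, 100 mM KCl, 10 mM MgCl2, 0.05% BSA, 0.01% Tween-20; cpd pinned; ADP 130 uM final; 45 min RT; Kinase-Glo Plus 10 min; luminescence endpoint.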
LmPK inh = qHTS Assay for Inhibitors of Leishmania Mexicana Pyruvate Kinase (LmPK). Q27686. purified LmPK, Kinase-Glo ATP luminescence, 1 h. Potency, µM (series often up to 57.5 µM), without a hit: at the top dose activity change, negative = inhibition, most hits filed as inhibitors. actives 0.37% (n = 290,000). AID 1721, 2009; further: on the % scale 0 is the no-effect control and ±100 the full control effect
Target sequence (Q27686 whole entry, looked up): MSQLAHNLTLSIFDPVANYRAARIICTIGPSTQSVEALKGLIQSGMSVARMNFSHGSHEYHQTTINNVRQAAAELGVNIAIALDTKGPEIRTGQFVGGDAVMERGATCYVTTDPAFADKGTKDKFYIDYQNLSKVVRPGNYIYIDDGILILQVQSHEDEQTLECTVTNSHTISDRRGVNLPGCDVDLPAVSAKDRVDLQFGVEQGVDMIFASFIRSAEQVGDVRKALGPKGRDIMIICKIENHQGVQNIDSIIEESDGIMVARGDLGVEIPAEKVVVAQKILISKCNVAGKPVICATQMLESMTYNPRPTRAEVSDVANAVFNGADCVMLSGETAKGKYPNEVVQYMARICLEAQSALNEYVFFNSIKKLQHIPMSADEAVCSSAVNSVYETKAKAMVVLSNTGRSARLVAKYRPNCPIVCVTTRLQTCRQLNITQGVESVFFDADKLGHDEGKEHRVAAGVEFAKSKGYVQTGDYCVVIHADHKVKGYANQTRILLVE
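Purified LmPK (0.1 nM) with 0.5 mM PEP and 0.1 mM ADP in imidazole buffer pH 7.2 with MgCl2/KCl, 1 h at room temperature. ATP formed was read by luciferase luminescence and normalized to no-enzyme and uninhibited controls.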
RE007 growth inh = qHTS Assay for Inhibitors of the HIV-1 protein Vpr; actives 0.21% (n = 360,000); Potency, µM (titrated, usually from 92.2 µM), inactives show at the highest dose activity change, negative = less growth, hits mostly inhibitors; S. pombe RE007 Vpr strain, BacTiter-Glo ATP luminescence, 24 h; active means well fitted falling curve with a large enough effect; inconclusive means small, poorly fitted or top-dose-only effect; inactive means no such curve, though single readings can be large or run the other way; further: on the % scale 0 is the no-effect control and ±100 the full control effect; nearly all actives have a fitted effect of over 50% in size
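Fission yeast RE007 carrying one integrated HIV-1 vpr copy, seeded at OD 0.01 in PMG+AL medium with 23 nL pinned compound. Grown 24 h at 30 degrees; viability read by BacTiter-Glo luminescence after 5 min.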
Giardia FBPA inh = qHTS Assay for Inhibitors of Fructose-1,6-bisphosphate Aldolase from Giardia Lamblia | A8B2U2 | purified Giardia FBPA | Potency, µM (top dose mostly 59.6 µM), without a hit: top-dose activity, negative = inhibition, most hits filed as inhibitors | actives 0.71% (n = 290,000) | AID 2451, 2010; further: on the % scale 0 is the no-effect control and ±100 the full control effect; nearly all actives have a fitted effect of over 55% in size
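Giardia FBPA (40 nM reagent) was preincubated 10 min at RT with compound (up to 57.5 uM final), then substrate plus GAPDH/TPI/NAD/arsenate coupling system with diaphorase/resazurin was added; resorufin fluorescence (525/598 nm) was read after 20 min.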
NS1 inh = qHTS Assay for Inhibitors of Influenza NS1 Protein Function. Potency, µM (series often up to 46.1 µM), inactives show at the top dose activity, positive = more growth. actives 0.4% (n = 270,000). AID 2326, 2010; calls by dose curve; further: actives are rising curves; nearly all actives have a fitted effect of over 50% in size
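A cell-based growth assay was used: compounds that relieve NS1-induced slow growth of budding yeast raise OD600. Assay medium was yeast nitrogen base with ammonium sulphate and -URA supplement, pH 6.0, with 2% galactose.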
Numbers without * were called inactive; ? = inconclusive; / = not tested or not shown; [ ] = remark or other dose. Unless noted, the call rests on the fitted dose curve; in most records, active means well fitted curve in the direction sought with a large enough effect; inconclusive means small, poorly fitted or top-dose-only effect, or another doubt; inactive means no such curve, though single readings can be large; an effect the other way counts as inactive or inconclusive. Potency means the concentration at half of the fitted maximal effect.

SMILES	Sm TGR inh	TbPYK inhibitor	LmPK inh	RE007 growth inh	Giardia FBPA inh	NS1 inh
O=C1OC/C(=C(/O)c2ccc(Cl)cc2)C1=O	16µM*	7%	2%	-5%	10%	-16%
Oc1ccc(Br)cc1CN1CCCCCCC1	-1%	-2%	-6%	-14%	-10%	-9%
CN1/C(=C\C=C\C2=[N+](C)c3ccc4ccccc4c3C2(C)C)C(C)(C)c2ccccc21	-3%	/	14µM*	/	/	-127%
COc1cc(OC)cc(-c2c(C#Cc3ccsc3)c3cc(-c4ccc(C(N)=O)cc4)ccc3n2C)c1	28µM*	-3%	/	8%	/	/
CN1/C(=C\C(=O)c2ccco2)C(C)(C)c2ccccc21	45µM*	1%	-1%	?	-23%	-253%
COc1ccccc1N1CCN(C(=O)c2cc3c(=O)n(Cc4ccco4)ccc3nc2C)CC1	14µM*	-23%	/	/	/	/
CN(C)c1ccc(-c2nc3ccccc3n2C)cc1	?	?	13µM*	?	-12%	-82%
COc1ccc(S(=O)(=O)N2CN(Cc3ccco3)c3nc4ccccc4nc32)cc1	11µM*	-5%	0%	7%	-17%	?
CC1(C)CC2CC(C)(CN2S(=O)(=O)c2cccc(C(=O)OCC(=O)NC(N)=O)c2)C1 (stereo not drawn)	16µM*	-6%	/	-9%	/	/
CCN1/C(=C2\C(=O)N(C)C(=S)N2C)C=Cc2ccccc21	0%	?	?	-24%	-19%	-11%
CC1COC2=C1C(=O)C(=O)c1c2ccc2c1CCCC2(C)C (stereo not drawn)	/	/	/	/	1.6µM*	/
COC(=O)C1=C(C)OC(N)=C(C#N)C1c1ccccc1 (stereo not drawn)	-3%	-2%	-6%	5%	-4%	-5%
CCc1ccccc1-n1c(-c2ccncc2)n[nH]c1=S	-7%	25µM*	13µM*	18%	7%	4%
Cc1ccc2c(c1)c1c(n2C)-c2[nH]ncc2CC1	-16%	0%	4%	20µM*	0%	-5%
CCOC(=O)C1=C(c2ccccc2)NC(SC)=C(C#N)C1c1ccco1 (stereo not drawn)	35µM*	0%	3%	-10%	-15%	0%
COc1ccc(S(=O)(=O)NCCc2cn3nc(C)c(C)nc3n2)cc1C	45µM*	-1%	4%	8%	/	-5%
CN(C)c1ccc(/C=C/c2ccc3c4ccccc4ccc3[n+]2-c2ccccc2)cc1	?	?	1%	28µM*	-11%	/
CCOC(=O)C1=C(c2ccccc2)NC(SCC(=O)Nc2ccc(C)cc2)=C(C#N)C1c1ccco1 (stereo not drawn)	-11%	2%	6%	-4%	-13%	-33%
CCOC(=O)C(=Cc1ccc(-n2cncn2)cc1)C(=O)OCC	16µM*	0%	5%	-19%	0%	-1%
C=CCN1CCc2nc(N)sc2CC1	-11%	0%	0%	-22%[18.4 µM]	-12%	1%
COC(=O)C(O)(c1ccc(NC(=O)Oc2ccccc2)cc1)C(F)(F)F (stereo not drawn)	-8%	-2%	-1%	8%	1%	5%
O=C(N/N=C/c1ccccc1Cl)c1cccc(F)c1	12%	-12%	?	0%	-2%	-82%
Cc1[nH]c2ccccc2c1C(c1ccccn1)c1c(C)[nH]c2ccccc12	5.6µM*	3%	1%	5%	?	-9%
O=C1CN=C(c2ccccc2)c2cc(Cl)ccc2N1Cc1ccc(Cl)cc1	-4%	4%	/	/	/	/
O=C(O)c1ccc(S(=O)(=O)c2ccc([N+](=O)[O-])cc2[N+](=O)[O-])cc1	0.1µM*	2%	1%	-2%	-22%	0%
SMILES	Sm TGR inh	TbPYK inhibitor	LmPK inh	RE007 growth inh	Giardia FBPA inh	NS1 inh
O=C(NC1CCCCC1)C(c1ccncc1)N(Cc1ccc(F)cc1)C(=O)c1ccccn1 (stereo not drawn)	-36%	-3%	1%	-3%	7%	5%
C[C@H]1COC2=C1C(=O)C(=O)c1c2ccc2c1CCCC2(C)C	4µM*	-4%	0%	-29%	?	-4%
C/C(CCc1oc2ccc(Br)cc2c1-c1ccc(C)o1)=N/O	40µM*	-10%	0%	-17%	0%	-21%
O=c1c2ccccc2sn1-c1ccc(Cl)cc1	/	32µM*	/	8.9µM*	/	/
O=C(c1sc2ccccc2c1Cl)N(Cc1ccco1)C1CCS(=O)(=O)C1 (stereo not drawn)	32µM*	-5%	1%	-2%	3%	-8%
COc1ccccc1CNC(=O)CCCn1c(=O)c2ccccc2n(Cc2ccccc2F)c1=O	-9%	-5%	/	/	/	/
NNC(=O)c1cc2ccccc2cc1O	0%	-16%	-3%	/	-18%	?
O=C(N=C1c2ccccc2CN1c1ccc(F)c(F)c1)c1cccnc1	45µM*	-1%	4%	-20%	-5%	3%
CCCc1nc2cc3c(cc2[nH]1)n(C)c(=O)n3C	22µM*	-1%	5%	-11%	?	4%
O=C1NCCN2CCCC12 (stereo not drawn)	25µM*	-1%	-2%	0%	-27%	-1%
O=S(=O)(O)C(c1ccccc1)[C@@H](O)c1ccccc1 (stereo partly drawn)	/	/	/	/	/	3%
COCCCOc1cc(C[C@@H](C[C@H](N)[C@@H](O)C[C@H](C(=O)NCC(C)(C)C(N)=O)C(C)C)C(C)C)ccc1OC	/	0%	/	/	/	/
COc1ccc(N2C(=O)C(Cl)=C(Nc3ccccc3O)C2=O)cc1	40µM*	-13%	4%	-9%	-16%	-97%
COC(=O)C(O)(c1ccc(NC(=S)NC(=O)c2ccccc2)cc1)C(F)(F)F (stereo not drawn)	28µM*	-2%	1%	-1%	-23%	12%
Cc1ccc(NC(=O)COC(=O)/C=C/c2ccc(Br)o2)cc1S(=O)(=O)N(C)C	25µM*	1%	3%	-13%	-2%	1%
CC(=O)C1=C(O)C(=O)N(CCc2c[nH]c3ccccc23)C1c1ccco1 (stereo not drawn)	40µM*	3%	-3%	-1%	-1%	3%
CCOCCCNC(=O)Cn1nc(CC)n2c(cc3c(OC)cccc32)c1=O	7%	7%	/	/	/	/
CSCC[C@H](NC(=O)[C@H](CC(C)C)NC(=O)[C@@H]1CCCN1C(=O)[C@H](Cc1ccccc1)NC(=O)[C@H](Cc1ccccc1)NC(=O)[C@H](CCC(N)=O)NC(=O)[C@H](CCC(N)=O)NC(=O)[C@@H]1CCCN1C(=O)[C@H](CCCCN)NC(=O)[C@@H]1CCCN1C(=O)[C@@H](N)CCCN=C(N)N)C(N)=O	/	/	/	/	4%	/
CCn1ncc(-c2cc(C(=O)O)no2)c1C	9%	-2%	1%	-3%	3%	2%
COCCn1c(SCC(=O)c2ccc(F)cc2)nc2cc(C(=O)NC3CCCC3)ccc2c1=O	3%	-6%	/	/	/	/
COc1ccc(Cn2nnnc2C(c2cc3ccc(OC)cc3[nH]c2=O)N2CCCCCC2)cc1 (stereo not drawn)	18µM*	6%	1%	3%	-25%	-5%
CCCC(O)(c1ccc(Cl)cc1)C(CN1CCOCC1)c1ccccc1 (stereo not drawn)	-14%	2%	13%	-8%	-15%	-12%
